Test [1] in a line: A549 cell viability effects, profiling panel, calcein-AM fluorescence, 48 h, basal (AID 1162). The note with it: higher = more signal.
Test [2] can be described thus: adipocyte viability effects, profiling panel, cell-based, 3T3-L1 adipocytes, calcein-AM fluorescence, 48 h, basal (AID 1163). The note with it: 3T3-L1 adipocytes viability, higher = more signal.
Test [3] can be described thus: HepG2 cell viability effects, profiling panel, calcein-AM fluorescence, 48 h, basal (AID 1164). The note with it: higher = more signal.
Test [4] in a line: MM1S cell viability effects, profiling panel, calcein-AM fluorescence, 48 h, basal (AID 1165).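 Note: viability of MM1S multiple myeloma cells under basal unstimulated conditions.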 The note with it: higher = more signal.
Test [5] in a line: basal RPMI8226 viability, no added stimulus, profiling panel, cell-based, calcein-AM fluorescence, 48 h, PK04 Diversity Set (AID 1166).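 Note: cells grown under basal conditions without added stimulus.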 The note with it: RPMI8226 myeloma viability, higher = more signal.
Test [6] can be described thus: basal HepG2 mitochondrial membrane potential changes, profiling panel, cell-based, JC-1 fluorescence, 24 h, 100 nL compound (AID 1167). The note with it: higher = more signal.
Test [7] in a line: basal 3T3-L1 adipocyte mitochondrial potential changes, profiling panel, cell-based, JC-1 fluorescence, 3T3-L1 adipocytes, 24 h, 100 nL compound (AID 1168). The note with it: JC-1 mitochondrial fluorescence, higher = more signal, called active from +8 up or from −8 down.
Test [8] is described as follows: basal RPMI8226 mitochondrial membrane potential changes, profiling panel, cell-based, JC-1 fluorescence, 24 h, 100 nL compound (AID 1169). The note with it: RPMI8226 myeloma, JC-1 mitochondrial potential fluorescence, higher = more signal.
Test [9] in a line: basal MM1S mitochondrial membrane potential changes, profiling panel, cell-based, JC-1 fluorescence, 24 h, 100 nL compound (AID 1170). The note with it: higher = more signal.
A short description of test [10]: A549 lung cancer cell viability effects, profiling panel, resazurin fluorescence, 24 h, PK04 Diversity Set (AID 1171). The note with it: higher = more signal, called active from +8 up or from −8 down. In general terms: Resazurin is reduced to fluorescent resorufin, in cell work by metabolically active cells.

Z-score data for 16 compounds are collected here from PubChem BioAssay.

Active and inactive are the calls of the source.
Note: test concentration not given here.

Consider `C=C[C@H](C)[C@H](OC(=O)Nc1ccc(OC)cc1)c1ccc(OCCO)cc1`, for which the z-score in test [1] was 0.366; in test [2], -0.402; in [3], 0.692; in [4], -0.412; in [5], -1.83; in test [6], -0.569. In addition, the z-score in [7] was 0.627 (inactive); in [8], -0.0376; in test [9], 0.873; in test [10], -0.262 (inactive).

For the compound `CCc1cccc(NC(=O)O[C@H]2[C@H](OC(=O)Nc3ccccc3)[C@H](OC(=O)Nc3ccccc3)[C@@H](OC)O[C@@H]2CO)c1`, the z-score in test [1] is -1.97; in [2], 1.18; in [3], -5.14; in test [4], -3.46; in [5], -4.3; in [6], -2.34. Also, the z-score in test [7] is 0.867 (inactive); in test [8], -1.2; in test [9], -2.32; in test [10], -4.35 (inactive).

As for `CCOC(=O)C1=CC[C@@H](c2ccccc2)N(S(=O)(=O)c2ccc(C)cc2)[C@H]1c1cccc(OC)c1`, the z-score in [1] is -0.716; in test [2] it was -1.41; in test [3], -0.0906; in test [4], -0.247; in test [5] it was -0.907; in test [6], 2.94. Also, the z-score in test [7] is -0.293 (inactive); in test [8], 0.505; in test [9] it was -1.35; in test [10], 0.776 (inactive).

As for `Cc1ccc(N2C(=O)c3ccccc3[C@](C)(C(=O)NCc3ccccc3)[C@@H]2c2ccc(CO)cc2)nc1`, the z-score in test [1] is 0.868; in test [2] it was 0.483; in test [3], 0.197; in [4], -0.169; in test [5] it was -1.46; in test [6], 0.191. The z-score was -0.834 (inactive) in test [7], -0.494 in [8], 1.46 in test [9] and -0.0526 (inactive) in [10].

For the compound `O=c1cccc(-c2ccc(F)cc2)o1`, the z-score in test [1] was -0.562; in test [2] it was 0.616; in [3], -0.606; in test [4] it was -0.0871; in test [5], -0.913; in [6], 0.0366. The z-score in [7] is 0.5 (inactive); in [8], 0.036; in test [9] it was -0.0644; in test [10] it was -0.0964 (inactive).

As to `O=C(O)[C@@H]1C[C@@H]2C(=O)N3CCC[C@H]3C(=O)N2[C@@H]1c1cccc(OCCO)c1`, the z-score was 0.0951 in [1]; 0.717 in test [2]; -0.439 in test [3]; -0.456 in test [4]; -0.159 in test [5]; 0.591 in test [6]. Besides, the z-score is 0.283 (inactive) in test [7], 0.817 in test [8], 0.718 in test [9] and -0.0326 (inactive) in test [10].

Turning to `C=C(/C(=C/C[C@H](OC(=O)c1ccncc1)c1cccc(OCCO)c1)c1cnc2ccccc2c1)C(C)C`, the z-score is -1.69 in [1]; -1.31 in test [2]; -3.17 in test [3]; -3.07 in test [4]; -2.93 in [5]; -0.437 in test [6]. Also, the z-score in [7] was -0.649 (inactive); in [8], -0.0462; in [9], -0.888; in test [10], -1.68 (inactive).

As to `C=C[C@@H](OC)[C@H](OC(=O)Nc1ccc(SC)cc1)c1ccc(OCCO)cc1`, the z-score in test [1] was -0.568; in test [2], 0.222; in test [3], -0.587; in [4] it was -2.08; in test [5], -1.56; in test [6] it was -2.68. Further, the z-score was 0.286 (inactive) in test [7], -0.151 in test [8], -0.333 in test [9] and -0.285 (inactive) in test [10].

Turning to `Cc1ccc(S[C@]2(C(=O)NCc3ccccc3)CC(=O)N(Cc3cc(C(F)(F)F)cc(C(F)(F)F)c3)[C@@H]2c2ccc(CO)cc2I)cc1`, the z-score in test [1] is 0.666; in [2], 0.336; in test [3] it was -0.165; in test [4], -1.87; in test [5], -2.22; in [6], 0.994. Besides, the z-score in test [7] was -0.00208 (inactive); in [8], -0.133; in test [9], -0.713; in [10], 0.772 (inactive).

Take `Cc1ccc([C@H]2C(C(=O)O)=C[C@@H](C(C)(C)C)N2S(=O)(=O)c2ccc(C)cc2)cc1`: the z-score is -0.728 in test [1]; -0.85 in [2]; -0.338 in test [3]; 0.0315 in [4]; -0.4 in test [5]; -0.892 in test [6]. Moreover, the z-score in [7] is -0.38 (inactive); in test [8], -0.0701; in test [9] it was -1.19; in [10] it was -0.654 (inactive).

On to `CCCNC(=O)[C@@]1(Sc2ccc(C)cc2)CC(=O)N(C(C)C)[C@@H]1c1ccc(CO)cc1I`, for which the z-score in test [1] was 0.505; in [2], 0.49; in test [3], -0.658; in test [4] it was -2.65; in [5], -2.09; in test [6] it was 0.632. The z-score in test [7] is -0.769 (inactive); in test [8] it was -0.919; in test [9], -1.02; in [10], -0.0866 (inactive).

For the compound `C#C[C@@H](CC)O[Si](C#CCCCC#N)(C(C)C)C(C)C`, the z-score was -0.533 in test [1]; -0.87 in test [2]; -0.168 in test [3]; -3.16 in test [4]; -0.501 in test [5]; -0.626 in test [6]. Also, the z-score in [7] is 0.117 (inactive); in test [8] it was -0.45; in [9] it was -1.73; in [10] it was -0.0413 (inactive).

As for `Cc1ccc(S[C@]2(C(=O)NC(C)C)CC(=O)N(Cc3ccccc3Cl)[C@@H]2c2ccc(CO)cc2)cc1`, the z-score is 0.175 in test [1]; 0.35 in [2]; -0.12 in [3]; -0.387 in test [4]; -2.06 in [5]; -0.142 in [6]. Besides, the z-score was -0.397 (inactive) in [7], -0.0618 in test [8], 0.551 in [9] and 0.232 (inactive) in test [10].

For the compound `CC(=O)N1CC(C(O)C2C=CC3C(=O)NC(=O)C3N2Nc2ccc(Cl)cc2Cl)c2ccccc21` (stereo not given), the z-score is 1.08 in [1]; -0.753 in test [2]; 0.46 in test [3]; -0.452 in test [4]; 0.0876 in test [5]; -1.29 in [6]. In addition, the z-score in [7] was -0.229 (inactive); in [8], -0.212; in [9], 0.644; in [10], -0.554 (inactive).

With `C=CCOC(=O)[C@H]1[C@@H]2C(=O)O[C@@H](c3ccccc3)[C@@H](c3ccccc3)N2[C@@H](c2ccc(OCCOC(=O)[C@H]3C[C@H]4C(=O)N[C@@H](CCCCNC(C)=O)C(=O)N4[C@H]3c3cccc(OCCO)c3)cc2)[C@]12C(=O)Nc1ccc(I)cc12`, the z-score was 0.0973 in test [1]; 1.5 in [2]; -0.621 in test [3]; 0.035 in test [4]; -0.665 in test [5]; -1.91 in [6]. Besides, the z-score in [7] is 0.622 (inactive); in test [8], -0.676; in [9] it was -0.519; in test [10], -0.342 (inactive).

As to `O=C1C2C=CC(C(O)c3ccc4c(c3)OCO4)N(Nc3ccccc3)C2C(=O)N1c1ccccc1` (stereo not given), the z-score is -0.587 in test [1]; -0.756 in [2]; -0.634 in test [3]; -0.427 in test [4]; 0.0871 in test [5]; -1.47 in test [6]. The z-score is -1.19 (inactive) in [7], 0.558 in [8], -0.636 in test [9] and 0.773 (inactive) in test [10].
